Several values for one entry are separate records, joined by “and”; a condition that tells them apart may be missing. Equal entries are not always repeated. Results filed as inconclusive are left out. Activity calls are given as the source filed them. The call rests on the fitted dose curve; in most records, active means well fitted curve in the direction sought with a large enough effect; inconclusive means small, poorly fitted or top-dose-only effect, or another doubt; inactive means no such curve, though single readings can be large; an effect the other way counts as inactive or inconclusive.
What was measured:
[1] = qHTS of pediatric cancer cell lines to identify multiple opportunities for drug repurposing: Confirmatory screen for MG 63 (6-TG R) cells (AID 1347119); further: nearly all actives have a fitted effect of over 55% in size
Outline: (§1)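 Cells (500-1,000/well) rested 5 h, then received compounds for 48 h; metabolically active cells were measured by CellTiter-Glo luminescence. Final concentrations spanned up to 46 µM (MIPE, 11-point) or 0.59 nM-46 µM (NPC, 8-point) in primary screens, 11-point in follow-ups.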

[2] = qHTS of pediatric cancer cell lines to identify multiple opportunities for drug repurposing: Confirmatory screen for control Hh wild type fibroblast cells (AID 1347121); further: nearly all actives have a fitted effect of over 70% in size
Outline: as §1

[3] = qHTS of pediatric cancer cell lines to identify multiple opportunities for drug repurposing: Confirmatory screen for U-2 OS cells (AID 1347122); further: nearly all actives have a fitted effect of over 65% in size
Outline: as §1

[4] = qHTS of pediatric cancer cell lines to identify multiple opportunities for drug repurposing: Confirmatory screen for Rh41 cells (AID 1347123);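 further: 48 h compound exposure; nearly all actives have a fitted effect of over 60% in size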
Outline: as §1

[5] = qHTS of pediatric cancer cell lines to identify multiple opportunities for drug repurposing: Confirmatory screen for Saos-2 cells (AID 1347127); further: nearly all actives have a fitted effect of over 60% in size
Outline: as §1

[6] = qHTS of pediatric cancer cell lines to identify multiple opportunities for drug repurposing: Confirmatory screen for OHS-50 cells (AID 1347128);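 further: compound exposure lasted 48 h at 37 degrees C; nearly all actives have a fitted effect of over 55% in size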
Outline: as §1

[7] = qHTS of pediatric cancer cell lines to identify multiple opportunities for drug repurposing: Confirmatory screen for SK-N-SH cells (AID 1347129);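 further: cells exposed to compound for 48 h before viability read; nearly all actives have a fitted effect of over 60% in size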
Outline: as §1

Furin (Homo sapiens) = Furin (Homo sapiens) (UniProt P09958); test: Furin counterscreen qHTS for Zika virus inhibitors (AID 1347149); further: nearly all actives have a fitted effect of over 70% in size
Chain of Furin (Homo sapiens) (P09958 whole entry, looked up): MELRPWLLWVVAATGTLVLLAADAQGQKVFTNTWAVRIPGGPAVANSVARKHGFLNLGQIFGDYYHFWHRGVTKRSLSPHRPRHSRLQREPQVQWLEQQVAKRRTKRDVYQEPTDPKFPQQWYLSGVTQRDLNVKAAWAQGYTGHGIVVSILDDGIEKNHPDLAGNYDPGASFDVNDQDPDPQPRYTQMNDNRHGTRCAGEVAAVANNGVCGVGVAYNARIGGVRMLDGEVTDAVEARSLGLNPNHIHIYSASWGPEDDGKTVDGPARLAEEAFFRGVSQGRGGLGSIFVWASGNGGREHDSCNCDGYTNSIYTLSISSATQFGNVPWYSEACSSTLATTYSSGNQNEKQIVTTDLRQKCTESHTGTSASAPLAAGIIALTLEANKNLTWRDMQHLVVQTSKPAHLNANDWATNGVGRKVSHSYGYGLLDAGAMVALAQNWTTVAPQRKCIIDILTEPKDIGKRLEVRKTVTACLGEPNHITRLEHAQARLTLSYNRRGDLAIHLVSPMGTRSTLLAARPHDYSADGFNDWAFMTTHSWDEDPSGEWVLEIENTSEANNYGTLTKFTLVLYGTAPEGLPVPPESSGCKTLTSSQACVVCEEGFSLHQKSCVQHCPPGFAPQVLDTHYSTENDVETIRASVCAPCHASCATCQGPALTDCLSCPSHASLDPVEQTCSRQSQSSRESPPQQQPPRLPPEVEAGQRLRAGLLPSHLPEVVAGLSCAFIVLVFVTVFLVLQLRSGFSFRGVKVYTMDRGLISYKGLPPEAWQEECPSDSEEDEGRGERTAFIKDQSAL
Outline: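 Counterscreen measures cleavage of 2 microM BOC-RVRR-AMC, below its ~15 microM Km, by 5 nM full-length human furin at pH 7.0 after a 15-min compound preincubation. Inhibition derives from the 15-min fluorescence increase at 37C.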

[8] = qHTS of pediatric cancer cell lines to identify multiple opportunities for drug repurposing: Confirmatory screen for Rh30 cells (AID 1347126); further: nearly all actives have a fitted effect of over 55% in size
Outline: as §1

[9] = target: N-terminal Xaa-Pro-Lys N-methyltransferase 1 (Homo sapiens) (UniProt Q9BV86); test: qHTS Assay for Inhibitors of N-terminal methyltransferase 1 (NTMT1): LOPAC validation of the NTMT1 SAHH-coupled ThioGlo3 Assay (AID 1347143);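 further: SAH from peptide methylation measured as thiol fluorescence via SAHH coupling and ThioGlo3; nearly all actives have a fitted effect of over 70% in size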
Chain of N-terminal Xaa-Pro-Lys N-methyltransferase 1 (Homo sapiens) (Q9BV86 whole entry, looked up): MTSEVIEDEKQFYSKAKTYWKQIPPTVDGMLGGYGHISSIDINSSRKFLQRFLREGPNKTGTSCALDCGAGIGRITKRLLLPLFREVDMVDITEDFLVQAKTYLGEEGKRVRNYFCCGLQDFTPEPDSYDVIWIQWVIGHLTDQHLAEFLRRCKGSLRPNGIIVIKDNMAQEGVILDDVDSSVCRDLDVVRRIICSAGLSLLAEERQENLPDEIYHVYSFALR
Outline: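 NTMT1 125nM + cpds (various conc.), 1 min RT; add SAM 100uM/SAHH 10uM/ThioGlo3 15uM (addition mix). SAHH-coupled thiol detection, Ex340/Em450, t0 and 30 min RT; signal normalized to background. LOPAC 1280-cpd pilot.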

Measured: Potency
Potency means the concentration at half of the fitted maximal effect.

Nc1nc(=S)c2[nH]cnc2[nH]1
active: [3] 1.04 µM and 928 nM | [4] 14.7 µM and 13.1 µM | [5] 7.37 µM and 2.93 µM | [6] 928 nM and 414 nM | [7] 4.18 µM and 3.72 µM
inactive: [1] | [2] | Furin (Homo sapiens)

Oc1c(Cl)cc(Cl)c2cccnc12
active: [1] 11.7 µM | [3] 9.27 µM | [4] 14.7 µM | [8] 18500 nM | [7] 20.9 µM

Nc1nc(N)nc(-c2cc(Cl)ccc2Cl)n1
inactive: [1] | [2] | [8] | [5] | [6] | [7]

CCCCOc1ccc(CC(=O)NO)cc1
inactive: [1] | [2] | [3] | [5] | [6] | [7]

CN(C)c1ccc(C(=C2C=CC(=[N+](C)C)C=C2)c2ccc(N(C)C)cc2)cc1
active: [1] 0.827 µM | [2] 1040 nM | [3] 1.85 µM | [4] 0.522 µM | [8] 1170 nM | [5] 1.31 µM | [6] 3.69 µM | [7] 1.32 µM

CCOC(=O)[C@H](CCc1ccccc1)N[C@H]1CS[C@H](c2cccs2)CN(CC(=O)O)C1=O
not listed: [6] | Furin (Homo sapiens) | [9]
inactive: all other assays above

COC(=O)Nc1nc2ccc(Sc3ccccc3)cc2[nH]1
inactive: [8]
active: [1] 0.928 µM | [3] 3.69 µM | [4] 1.17 µM | [5] 1.31 µM | [6] 1.31 µM | [7] 5.9 µM

O=S(=O)(O)CCS
inactive: [3] | [4] | [8] | [7]
active: [1] 5.22 µM

CN1CCCC(n2nc(Cc3ccc(Cl)cc3)c3ccccc3c2=O)CC1 (centres undefined)
inactive: [1] | [2] | [3] | [8] | [5]
active: [4] 8.27 µM | [7] 20.9 µM

COC(=O)Nc1nc2ccc(S(=O)c3ccccc3)cc2[nH]1 (centres undefined)
inactive: [2] | [8]
active: [1] 1.31 µM | [3] 2.93 µM | [4] 1.04 µM | [5] 1.47 µM | [6] 2.33 µM | [7] 2.96 µM

CNNCc1ccc(C(=O)NC(C)C)cc1
not listed: Furin (Homo sapiens) | [9]
inactive: all other assays above

CCC(=O)O[C@]1(C(=O)CCl)[C@@H](C)C[C@H]2[C@@H]3CCC4=CC(=O)C=C[C@]4(C)[C@@]3(F)[C@@H](O)C[C@@]21C
active: [4] 26.1 µM | [8] 13100 nM
not listed: Furin (Homo sapiens) | [9]
inactive: all other assays above

CCc1c2c(nc3ccc(OC(=O)N4CCC(N5CCCCC5)CC4)cc13)-c1cc3c(c(=O)n1C2)COC(=O)[C@]3(O)CC
active: [1] 1.85 µM | [4] 4.14 µM | [8] 5850 nM | [5] 1.85 µM | [6] 2.61 µM
inactive: [2]

Nc1nc(N)c2nc(CNc3ccc(C(=O)NC(CCC(=O)O)C(=O)O)cc3)cnc2n1 (centres undefined)
active: [6] 0.369 µM | [9] 56200 nM | Furin (Homo sapiens) 19100 nM
inactive: all other assays above

Nc1[nH]c(=O)ncc1F
not listed: [5] | Furin (Homo sapiens) | [9]
inactive: all other assays above

CNS(=O)(=O)CCc1ccc2[nH]cc(C3CCN(C)CC3)c2c1
not listed: Furin (Homo sapiens)
inactive: all other assays above

O=NN(CCCl)C(=O)NC1CCCCC1
not listed: [5] | Furin (Homo sapiens) | [9]
inactive: all other assays above

CNCC[C@H](Oc1cccc2ccccc12)c1cccs1
inactive: [2] | [3] | [8] | [5]
active: [1] 26.1 µM

Nc1nc(F)nc2c1ncn2[C@@H]1O[C@H](CO)[C@@H](O)[C@@H]1O
inactive: [2]
active: [1] 737 nM and 827 nM | [3] 1.47 µM | [5] 928 nM and 1.17 µM | [6] 0.414 µM

Cn1nnc2c(C(N)=O)ncn2c1=O
not listed: Furin (Homo sapiens) | [9]
inactive: all other assays above

CC(C)NCC(O)c1ccc(NS(C)(=O)=O)cc1 (centres undefined)
not listed: Furin (Homo sapiens) | [8]
inactive: all other assays above

CCC(=O)O[C@]1(C(=O)SCF)[C@H](C)C[C@H]2[C@@H]3C[C@H](F)C4=CC(=O)C=C[C@]4(C)[C@@]3(F)[C@@H](O)C[C@@]21C
inactive: [1] | [2] | [4] | [5] | [6] | [7]

Reference: PubChem BioAssay (NCATS)
